In PubChem BioAssay:
The source made the active and inactive calls.

Legend:
[1] = system: Human papillomavirus type 1a protein E7 (residues 44-93); experiment: HPV1a E7 fragment binders on microarrays, primary screen, biochemical, small-molecule microarray, residues 44-93, 635 nm fluorescence (AID 1108); conditions: small-molecule microarray binding, fluorescence 635 nm; higher = more signal;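 further: E7 fragment applied at 1 µg/mL in TBST for 1 h at 4 C; score combines spot fluorescence with its signal to noise ratio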
[2] = modulators of HCV replicon luciferase signal, primary screen, HCV replication inhibitor project, Huh7 cells, luciferase reporter (AID 1109); conditions: 48 h, higher = more signal;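 further: huh7 hepatoma cells harbouring a luciferase neomycin HCV replicon reporter; luciferase luminescence as measure of HCV replicon replication; test concentration not given here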
[3] = molecular target: Left-right determination factor 2 (Homo sapiens) (UniProt O00292); experiment: LEFTY2 binders on small-molecule microarrays, primary screen, biochemical, small-molecule microarray, 635 nm fluorescence scan (AID 1110); conditions: LEFTY2 binding, higher = more signal
[4] = molecular target: Calmodulin-1 (Homo sapiens) (UniProt P0DP23); experiment: CALM1 binders on microarrays, EGTA buffer, profiling panel, biochemical, small-molecule microarray, Cy5-labelled CALM1 (AID 1111); conditions: Cy5-CALM1 binding fluorescence, higher = more signal;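 further: labelled calmodulin applied in Tris saline Tween buffer holding calcium plus EGTA and DTT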
[5] = molecular target: Calmodulin-1 (Homo sapiens) (UniProt P0DP23); experiment: calcium-bound CALM1 binders on microarrays, profiling panel, artefact control for SMM control-protein annotation, biochemical, small-molecule microarray, Cy5-labelled CALM1, plus calcium (AID 1112); conditions: Cy5-CALM1 binding fluorescence, higher = more signal;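 further: score merges spot fluorescence with signal to noise from triplicate slides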
[6] = small-molecule microarray binders of probe aWnt5a, primary screen, biochemical, biotinylated probe, 635/667 nm fluorescence (AID 1113); conditions: higher = more signal;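 further: score merges 667 nm fluorescence intensity with signal-to-noise per printed feature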
[7] = small-molecule microarray binders of probe aShh, primary screen, biochemical, biotinylated probe, 635/667 nm fluorescence (AID 1114); conditions: higher = more signal;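 further: probe is biotin-labelled aShh protein from a stem cell growth factor screen; measures binding of labelled protein to compounds printed on the slide; score merges feature fluorescence at 667 nm with signal-to-noise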
[8] = small-molecule microarray binders of probe aNog, primary screen, biochemical, biotinylated probe, 635/667 nm fluorescence (AID 1115); conditions: higher = more signal;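 further: probe is biotinylated aNog protein used at 0.15 µg/mL for 1 h at 4 C; z-score combines 667 nm fluorescence of each spot with its signal to noise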
[9] = molecular target: Torsin-1A-interacting protein 1 (Homo sapiens) (UniProt Q5JTV8); experiment: LAP1 binders from COS7 cell lysate, primary screen, small-molecule microarray, 635/667 nm fluorescence (AID 1116); conditions: COS7-hLAP1 lysate binding, 635 nm fluorescence, higher = more signal
[10] = molecular target: Alpha-bungarotoxin (Bungarus multicinctus) (UniProt P60615); experiment: alpha-bungarotoxin binders on microarray, profiling panel, artefact control for SMM control protein annotation, biochemical, small-molecule microarray, Alexa647 label, 635/667 nm fluorescence (AID 1117); conditions: alpha-BTX-A647 binding fluorescence, higher = more signal
Albumin (Bos taurus) = Albumin (Bos taurus) (UniProt P02769); experiment: bovine serum albumin binders on microarray, profiling panel, artefact control for SMM control protein annotation, biochemical, small-molecule microarray, Alexa647 label, 635/667 nm fluorescence (AID 1118); conditions: BSA-A647 binding, fluorescence 635 nm, higher = more signal;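 further: score merges 667 nm emission intensity and signal-to-noise per printed compound spot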
[11] = small-molecule microarray binders of probe aXIP, primary screen, biochemical, NeuroSMM set, 635/667 nm fluorescence (AID 1119); conditions: higher = more signal, called active from +8 up or from −8 down;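 further: probe is the protein aXip251-270 applied at 1 µg/mL to compound-printed slides; binding of probe to printed compounds measured as 667 nm fluorescence plus signal to noise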
[12] = small-molecule binders of probe aNOTCH3, primary screen, biochemical, small-molecule microarray, 635/667 nm fluorescence (AID 1120); conditions: higher = more signal;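 further: probe is a biotin-tagged antibody raised against NOTCH3 rather than NOTCH3 protein; score merges spot fluorescence near 667 nm with spot signal to noise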
[13] = small-molecule binders of probe aNOTCH2, primary screen, biochemical, small-molecule microarray, 635/667 nm fluorescence (AID 1121); conditions: higher = more signal;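 further: score merges feature fluorescence read at 667 nm with its signal to noise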
[14] = molecular target: Carbonic anhydrase 2 (Homo sapiens) (UniProt P00918); experiment: CAII small-molecule binders, profiling panel, biochemical, small-molecule microarray, Alexa647-labelled CAII (AID 1122); conditions: CAII-A647 binding fluorescence, higher = more signal
[15] = COS7 lysate on small-molecule microarray, probe aHis, 635 nm (AID 1123); conditions: COS7 cell lysate, fluorescence, higher = more signal;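 further: z-score combines 667nm fluorescence intensity with signal-to-noise per printed compound spot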
[16] = compound binding in COS7 lysate, probe aLAP1, primary screen, cell lysate, small-molecule microarray (AID 1124); conditions: probe aLAP1, fluorescence, higher = more signal;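 further: lysate comes from COS7 cells expressing LAP1 and is applied at 0.3 µg/mL; score merges spot fluorescence near 667 nm with signal-to-noise over triplicate slides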
Sam68 (KHDRBS1) = experiment: Sam68 small-molecule binders, primary screen, biochemical, small-molecule microarray, 635 nm fluorescence (AID 1125); conditions: small-molecule microarray binding, higher = more signal;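 further: score merges 667 nm channel intensity with signal to noise over triplicate slides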
[17] = system: Chordin-like protein 2 (CHRDL2); experiment: CHRDL2 small-molecule binders, primary screen, biochemical, small-molecule microarray, 635 nm fluorescence (AID 1126); conditions: small-molecule microarray binding, fluorescence 635 nm; higher = more signal;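 further: printed compound slides probed with Chrdl2 protein at 4 µg/mL for 1 h at 4 C; score merges 667 nm emission intensity with signal to noise over three replicate slides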
[18] = molecular target: Concanavalin-A (Canavalia ensiformis) (UniProt P02866); experiment: ConA small-molecule binders, primary screen, artefact control for SMM control protein annotation, biochemical, small-molecule microarray, Alexa647 label, 635 nm (AID 1127); conditions: ConA-A647 binding fluorescence, higher = more signal;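 further: z combines 667 nm emission intensity with signal-to-noise across three replicate slides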
Chain of Concanavalin-A (Canavalia ensiformis) (P02866 whole entry, looked up): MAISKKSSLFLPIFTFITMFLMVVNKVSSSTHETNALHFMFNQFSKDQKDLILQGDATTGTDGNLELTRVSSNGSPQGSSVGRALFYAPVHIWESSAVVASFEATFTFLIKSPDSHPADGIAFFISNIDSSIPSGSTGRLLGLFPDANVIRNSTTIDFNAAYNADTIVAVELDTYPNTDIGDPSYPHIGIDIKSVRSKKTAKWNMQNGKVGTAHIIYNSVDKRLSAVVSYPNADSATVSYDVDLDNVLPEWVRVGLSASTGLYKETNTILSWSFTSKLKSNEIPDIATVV

Chain of Left-right determination factor 2 (Homo sapiens) (O00292 whole entry, looked up): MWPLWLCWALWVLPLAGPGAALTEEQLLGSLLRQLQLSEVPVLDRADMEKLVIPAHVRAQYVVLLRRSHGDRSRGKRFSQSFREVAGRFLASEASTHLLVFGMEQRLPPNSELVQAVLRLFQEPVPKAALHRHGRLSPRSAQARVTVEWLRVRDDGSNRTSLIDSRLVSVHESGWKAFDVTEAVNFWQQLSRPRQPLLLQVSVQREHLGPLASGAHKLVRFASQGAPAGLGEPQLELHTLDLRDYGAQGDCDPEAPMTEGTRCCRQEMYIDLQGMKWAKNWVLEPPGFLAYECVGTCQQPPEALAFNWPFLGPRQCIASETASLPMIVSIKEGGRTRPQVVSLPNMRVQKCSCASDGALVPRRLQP
Chain of Torsin-1A-interacting protein 1 (Homo sapiens) (Q5JTV8 whole entry, looked up): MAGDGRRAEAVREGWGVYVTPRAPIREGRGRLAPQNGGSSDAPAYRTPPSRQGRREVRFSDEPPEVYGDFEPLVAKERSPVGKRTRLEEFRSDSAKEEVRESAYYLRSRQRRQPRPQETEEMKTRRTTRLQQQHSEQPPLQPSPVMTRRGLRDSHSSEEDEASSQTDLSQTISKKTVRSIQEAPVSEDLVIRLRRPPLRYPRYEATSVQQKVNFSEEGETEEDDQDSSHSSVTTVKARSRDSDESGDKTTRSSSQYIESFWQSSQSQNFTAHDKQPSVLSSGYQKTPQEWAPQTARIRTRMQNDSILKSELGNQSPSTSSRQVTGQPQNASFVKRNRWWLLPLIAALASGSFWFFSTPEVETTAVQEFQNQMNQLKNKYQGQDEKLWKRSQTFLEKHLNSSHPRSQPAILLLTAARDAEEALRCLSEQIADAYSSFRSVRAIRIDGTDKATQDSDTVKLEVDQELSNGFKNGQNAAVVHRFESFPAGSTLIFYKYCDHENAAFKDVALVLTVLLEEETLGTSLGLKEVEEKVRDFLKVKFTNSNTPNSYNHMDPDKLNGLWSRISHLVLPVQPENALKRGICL
Chain of Alpha-bungarotoxin (Bungarus multicinctus) (P60615 whole entry, looked up): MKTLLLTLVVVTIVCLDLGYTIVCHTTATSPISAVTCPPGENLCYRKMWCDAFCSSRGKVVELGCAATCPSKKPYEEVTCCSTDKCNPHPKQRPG
Chain of Albumin (Bos taurus) (P02769 whole entry, looked up): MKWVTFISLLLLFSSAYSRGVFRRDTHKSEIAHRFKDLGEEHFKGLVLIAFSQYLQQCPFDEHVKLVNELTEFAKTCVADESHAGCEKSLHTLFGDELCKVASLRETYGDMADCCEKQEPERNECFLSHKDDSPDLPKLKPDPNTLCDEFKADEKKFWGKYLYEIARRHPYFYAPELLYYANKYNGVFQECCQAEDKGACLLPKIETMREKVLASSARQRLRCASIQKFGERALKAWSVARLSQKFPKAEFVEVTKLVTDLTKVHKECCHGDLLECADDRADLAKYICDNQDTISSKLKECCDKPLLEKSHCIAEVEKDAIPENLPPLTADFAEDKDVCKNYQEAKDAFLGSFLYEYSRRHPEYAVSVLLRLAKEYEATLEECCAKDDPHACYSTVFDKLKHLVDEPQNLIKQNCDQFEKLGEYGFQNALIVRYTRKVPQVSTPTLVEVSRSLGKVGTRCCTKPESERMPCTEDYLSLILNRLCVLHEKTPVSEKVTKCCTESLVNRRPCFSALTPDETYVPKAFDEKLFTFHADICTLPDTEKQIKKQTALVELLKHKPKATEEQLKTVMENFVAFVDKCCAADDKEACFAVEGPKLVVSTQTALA

Row | Compound | composite z-score [1] | z-score [2] | composite z-score [3] | composite z-score [4] | composite z-score [5] | composite z-score [6] | composite z-score [7] | composite z-score [8] | composite z-score [9] | composite z-score [10] | composite z-score (Albumin (Bos taurus)) | composite Z-score [11] | composite z-score [12] | composite z-score [13] | composite z-score [14] | composite z-score [15] | composite z-score [16] | composite z-score (Sam68 (KHDRBS1)) | composite z-score [17] | composite z-score [18]
1 | [N-]=[N+]=NCc1ccccc1[C@H]1OC(c2ccc(OCCCO)cc2)=N[C@@]1(Cc1ccccc1)C(=O)O | 1.38 | -2.64 | 0.115 | 1.46 | 0.484 | 0.0079 | 0.199 | -0.204 | 0.875 | 0.96 | 0.179 | -0.365 (inactive) | 0.102 | -0.106 | 0.63 | 1.05 | -0.289 | 1.13 | -0.469 | 1.11
2 | COc1ccc([Si](C)(C)[C@H]2[C@H](CCO)O[C@@]3(C(=O)N(Cc4cccc(N5C(=O)c6cccc7cccc5c67)c4)c4ccccc43)[C@@H]2C)cc1 | 1.06 | -4.97 | -0.652 | 1.04 | 0.591 | 0.0618 | 0.0121 | 0.741 | 0.116 | 0.621 | 0.577 | 0.326 (inactive) | -0.122 | -0.148 | 0.23 | 0.856 | 1.42 | 1.13 | -0.27 | 0.863
3 | CC(C)[Si]1(C(C)C)O[C@@H](c2ccccc2)c2cc(-c3ccc(-c4ccc(Cl)c(Cl)c4)o3)nc(CCc3ccccc3)c21 | 0.0027 | -2.07 | -1.32 | -0.411 | 0.873 | -0.152 | 0.0141 | -0.0118 | -0.193 | -1.17 | -1.24 | 0.0953 (inactive) | -0.226 | -0.148 | 0.287 | 0.143 | 0.312 | -0.141 | -1.59 | -1.04
4 | CN(C)CCCC[C@@H]1NC(=O)[C@H]2C[C@@H](C(=O)NCCCCCNC(=O)CS)[C@@H](c3ccc(O)cc3)N2C1=O | -0.781 | 0.579 | -1.34 | -0.0462 | 0.586 | -0.124 | -0.0396 | -0.0793 | 0.172 | 0.808 | 0.74 | 0.157 (inactive) | -0.374 | -0.127 | -0.204 | 0.268 | -0.733 | -1.38 | -0.688 | 0.734
5 | C=CC[C@@]1(C(=O)NCCN2CCOCC2)N=C(c2ccc(OCCCO)cc2)O[C@@H]1c1ccccc1CN=[N+]=[N-] | 0.947 | -1.74 | -0.325 | 1.42 | 0.555 | -0.154 | 0.0822 | 0.104 | 1.77 | 0.604 | 0.831 | -0.0095 (inactive) | -0.434 | -0.397 | 0.556 | 2.9 | 0.895 | 1.2 | 0.055 | 0.85
6 | C=C(CCCC)/C(=C/C[C@@H](OC(=O)c1ccncc1)c1ccc(CO)o1)c1cc(C(=O)OC)ccc1OC | 0.277 | -1.73 | 1.02 | 1.19 | -0.759 | -0.0445 | -0.0011 | -0.216 | 0.774 | 1.59 | 0.662 | 0.421 (inactive) | 0.0897 | -0.0349 | 0.709 | 1.46 | 0.924 | 1.3 | 0.422 | 1.15
7 | C[C@]1(C(=O)NCC(F)(F)F)c2ccccc2C(=O)N(Cc2cc(F)cc(C(F)(F)F)c2)[C@H]1c1ccc(CO)cc1 | 1.05 | -0.906 | -0.977 | 1.6 | 0.302 | -0.224 | 0.0024 | 0.452 | 0.729 | 0.0035 | -0.385 | -0.191 (inactive) | -0.198 | -0.135 | 0.694 | 2.18 | 0.87 | 1.11 | -0.115 | 0.247
8 | COC(=O)[C@@]1(Cc2ccc(F)cc2)[C@H]2c3cc(C(=O)N4CCCC4)n(Cc4ccc(Cl)c(C(F)(F)F)c4)c3C[C@H]2CN1C(=O)c1ccccc1 | 1.37 | -2.42 | 0.04 | 2.51 | 1.42 | 0.963 | 2.64 | 1.16 | 1.68 | 1.57 | 1.02 | 0.267 (inactive) | 1.53 | 0.853 | 0.801 | 2.89 | 1.31 | 1.33 | -0.804 | 1.16
9 | O=C1O[C@H](c2ccccc2)[C@H](c2ccccc2)N2[C@H]1[C@@H](C(=O)NC[C@H](O)c1ccccc1)[C@]1(C(=O)Nc3ccc(C#CC4=CCCCC4)cc31)[C@H]2c1ccc(O)cc1 | 1.38 | -2.02 | 0.538 | 0.784 | -0.566 | -0.0403 | -0.0146 | 0.0129 | 0.705 | 1.52 | 0.296 | -1.22 (inactive) | 0.0112 | -0.124 | 0.397 | 1.98 | 0.826 | 1.29 | 0.594 | 1.09
10 | O=C1c2ccccc2[C@](Cc2ccccc2I)(C(=O)O)[C@H](c2ccc(CO)cc2)N1Cc1ccccc1C(F)(F)F | 1.46 | -0.702 | -0.422 | 1.08 | -0.604 | -0.0006 | -0.0382 | 0.689 | -0.0086 | 1.58 | 0.449 | -0.249 (inactive) | -0.0647 | -0.106 | 0.583 | 1.91 | 1.77 | 0.431 | -0.697 | 0.918
11 | C=CCNC(=O)[C@@H]1[C@H]2C(=O)O[C@H](c3ccccc3)[C@H](c3ccccc3)N2[C@H](c2ccccc2OCCO)[C@@]12C(=O)N(C(=O)OCCOC)c1ccc(C#CCC(C(=O)OC)C(=O)OC)cc12 | 1.12 | -2.59 | 1.47 | 2.23 | 1.01 | 0.826 | 2.18 | 2.79 | 2.74 | 3.06 | 0.718 | 1.26 (inactive) | 1.41 | 0.526 | 0.505 | 3.05 | 1.33 | 1.32 | 1.49 | 1.15
